PubChem BioAssay
For part of these data: Measured potencies and affinities stand elsewhere. Activity calls are given as the source filed them.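 How the source made its calls, unless noted: active means dose curve with midpoint inside tested range, moderate steepness, plateau gap beyond fit error, low compound glow and bead-link interference; inactive means the rest.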

Columns and labels:
[1] = molecular target: Cell division control protein 42 homolog (Homo sapiens) (UniProt P60953); assay: inhibition of fluorescent GTP binding to constitutively active Cdc42 – biochemical, multiplex bead flow cytometry, Bodipy-FL-GTP, dose response (AID 1333;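 active means fitted half-maximal concentration within the tested dose range, moderate curve steepness, a statistically real signal drop, and little compound fluorescence or tag-binding interference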)
[2] = molecular target: Cell division control protein 42 homolog (Homo sapiens) (UniProt P60953); assay: inhibition of fluorescent GTP binding to wildtype Cdc42 – biochemical, multiplex bead flow cytometry, Bodipy-FL-GTP, dose response (AID 1334;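 active means fitted half-maximal concentration within the tested range, moderate curve steepness, significant signal drop, and little compound fluorescence or bead-linkage interference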); settings: bead-based flow cytometry, Bodipy-FL-GTP binding to GST-Cdc42; at 100 µM (top of the series) unless noted
[3] = molecular target: GTPase HRas (Homo sapiens) (UniProt P01112); assay: Ras wt fluorescent GTP loading blockade – biochemical, wildtype, multiplex bead flow cytometry, dose response (AID 1335;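 active means fitted half-maximal concentration within 10 nM to 100 µM, steepness 0.5 to 2, significant signal drop, low assay interference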); settings: bead-based flow cytometry, Bodipy-GTP binding to GST-Ras; at 100 µM (top of the series) unless noted
[4] = test system: Ras-related protein Rab-7a (dog), GTP binding; assay: blockers of fluorescent GTP binding to Rab7 – biochemical, wildtype, multiplex bead flow cytometry, dose response (AID 1336; call rule not given here)
[5] = molecular target: Ras-related C3 botulinum toxin substrate 1 (Homo sapiens) (UniProt P63000); assay: inhibition of wildtype Rac1 nucleotide loading – biochemical, multiplex bead flow cytometry, dose response (AID 1340); settings: GST-Rac1 beads, Bodipy-FL-GTP binding; at 100 µM (top of the series) unless noted
[6] = molecular target: GTPase HRas (Homo sapiens) (UniProt P01112); assay: blockade of GTP loading onto mutant Ras – biochemical, activated mutant, multiplex bead flow cytometry, dose response (AID 1341;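 active means dose-response curve with midpoint inside the tested range, moderate steepness, significant amplitude and little compound fluorescence or bead-attachment interference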;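 further: GST-tagged constitutively activated Ras mutant immobilized on beads and multiplexed with other GTPases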)

GTPase HRas (Homo sapiens), sequence (P01112 whole entry, looked up): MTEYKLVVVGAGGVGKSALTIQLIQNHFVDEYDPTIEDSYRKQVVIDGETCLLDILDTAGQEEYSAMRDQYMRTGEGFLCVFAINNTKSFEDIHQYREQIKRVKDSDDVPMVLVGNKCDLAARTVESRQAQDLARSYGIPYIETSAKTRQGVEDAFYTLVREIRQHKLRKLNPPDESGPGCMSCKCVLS
Cell division control protein 42 homolog (Homo sapiens), sequence (P60953 whole entry, looked up): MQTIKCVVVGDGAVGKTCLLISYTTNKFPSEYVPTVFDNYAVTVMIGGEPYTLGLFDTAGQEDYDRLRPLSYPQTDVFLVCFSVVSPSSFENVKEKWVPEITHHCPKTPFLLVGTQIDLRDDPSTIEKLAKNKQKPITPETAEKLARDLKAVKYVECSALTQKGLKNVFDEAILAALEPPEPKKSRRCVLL

| Structure (SMILES) | outcome [1] | fluorescence, percent of control (lower = inhibition) [2] [%] | GTP binding, percent of control [3] | outcome [4] | GTP binding signal, raw median fluorescence (lower = inhibition) (MCF (arbitrary fluorescence units)) [5] | outcome [6] |
| --- | --- | --- | --- | --- | --- | --- |
| COc1ccc(C(=O)N[C@H](C(=O)OCc2cc(=O)oc3cc(C)ccc23)C(C)C)cc1 | inactive | 50.4 | 63.8% | inactive | 202 | inactive |
| CC(Sc1nnc(NC2CCCCC2)s1)C(=O)Nc1ccc2c(c1)C(=O)c1ccccc1C2=O (stereo not given) | inactive | 49.1 | 61.4% | inactive | 161 | inactive |
| Cc1ccc(O)c(C(=O)c2cnn(C(=O)Cc3csc(C)n3)c2)c1 | inactive | 37 | 86.3% | inactive | 242 | inactive |
| Cc1ccc(C(C)C)c(OCCSc2nc3ccccc3n2CC(=O)O)c1 | inactive | 56.7 | 86.4% | inactive | 32.1 | inactive |
| CCOC(=O)Cn1nnnc1CN(Cc1cccs1)Cc1cc2cc(C)ccc2[nH]c1=O | inactive | 98.4 | 178% | inactive | 187 | inactive |
| COC(=O)c1cccnc1SCc1ccccc1 | inactive | 46 | 61.1% | inactive | 184 | inactive |
| O=C(O)c1cccc(Oc2ccc([N+](=O)[O-])cc2)c1 | inactive | 62.7 | 61.7% | inactive | 0 | inactive |
| Cc1nnc2ccc(-c3ccc(NC(=O)c4ccco4)cc3)nn12 | inactive | 69.8 | 109% | inactive | 215 | inactive |
| Cn1c(=O)cc(N2CCOCC2)[nH]c1=O | inactive | 37.4 | 84.8% | inactive | 262 | inactive |
| Cc1c(Cl)cccc1NS(=O)(=O)c1ccc2c(c1)C1C=CCC1C(c1ccc(C(=O)O)cc1)N2 (stereo not given) | inactive | 22.3 | 72.9% | inactive | 222 | inactive |
| Cc1nn2c(-c3cccc(NC(=O)c4ccco4)c3)nnc2c2ccccc12 | inactive | 37.4 | 51% [at 33.3 µM] | inactive | 136 | inactive |
| O=C(O)c1cc(N2N=C(C(F)(F)F)/C(=C/C=C/c3ccco3)C2=O)ccc1Cl | inactive | 22.4 | 69.8% | inactive | 174 | inactive |
| O=S(=O)(Cc1ccccc1)N1CCc2ccccc21 | inactive | 48.6 | 63.7% | inactive | 202 | inactive |
| S=C(NCCc1ccccc1)NC1CC1 | inactive | 36.3 | 79.2% | inactive | 253 | inactive |
| O=c1nc2c(O)cccn2c2c1c(=O)[nH]c1ccccc12 | inactive | 33.4 | 44.6% | inactive | 93 | inactive |
| CC(=O)NC1CC2CCCC(C1)N2C(=O)Nc1ccccc1 (stereo not given) | inactive | 88.1 | 152% | inactive | 217 | inactive |
| Cc1ccc(/C=N/NC(=O)C2CCN(Cc3ccc(F)cc3Cl)CC2)o1 | inactive | 39 | 82.7% | inactive | 241 | inactive |
| Cc1cc(NC(=O)/C(C#N)=C/c2ccc(-c3ccc(SC(F)F)cc3)o2)n(-c2ccccc2)n1 | inactive | 75.1 | 96.7% | inactive | 211 | inactive |
| CCOc1ccc(NCc2ccccc2OCc2cccc(F)c2)cc1 | inactive | 69.4 | 68.1% | inactive | 0 | inactive |
| COc1ccccc1OCCSc1nc2ccccc2n1CC(=O)O | inactive | 62.3 | 87.1% | inactive | 33.6 | inactive |

| Structure (SMILES) | outcome [1] | fluorescence, percent of control (lower = inhibition) [2] [%] | GTP binding, percent of control [3] | outcome [4] | GTP binding signal, raw median fluorescence (lower = inhibition) (MCF (arbitrary fluorescence units)) [5] | outcome [6] |
| --- | --- | --- | --- | --- | --- | --- |
| Cc1cc(C)n2nc(C(=O)Nc3cccc(S(=O)(=O)N4CCCC4)c3)nc2n1 | inactive | 33.5 | 78.7% | inactive | 227 | inactive |
| COc1cccc(C2CC(c3ccccc3)Nc3ncnn32)c1 (stereo not given) | inactive | 38.6 | 80.1% | inactive | 242 | inactive |
| CC1CCCN(c2ccc3nc4ccccc4c(=O)n3n2)C1 (stereo not given) | inactive | 33.3 | 74.6% | inactive | 179 | inactive |
| COc1cccc(-n2c(SCC(=O)NCCC3=CCCCC3)nc3n[nH]c(C)c3c2=N)c1 | inactive | 70.4 | 132% | inactive | 140 | inactive |
| O=C(C#Cc1ccc(-c2ccccc2)cc1)c1ccc([N+](=O)[O-])cc1 | inactive | 44.5 | 196% | inactive | 51.8 | inactive |
| Cc1ccc(-c2ccc(/C=C3\SC(N4CCOCC4)=NC3=O)o2)cc1 | inactive | 31.4 | 71.6% | inactive | 195 | inactive |
| N=C1/C(=C\c2ccc(SCc3ccco3)o2)C(=O)N=C2SC=NN12 | inactive | 64.2 | 108% | inactive | 112 | inactive |
| COC(=O)CSc1nc2cc(Cl)ccc2c(=O)n1C1CCCC1 | inactive | 98 | 180% | inactive | 186 | inactive |
| COc1ccc(/C=N/NC(=S)Nc2cc(S(=O)(=O)N3CCOCC3)ccc2N2CCOCC2)cc1O | inactive | 65.8 | 80.8% | inactive | 0 | inactive |
| Cn1cccc1/C=C1\SC(=S)N(NC(=O)c2ccccc2Cl)C1=O | inactive | 24.6 | 62.8% | inactive | 178 | inactive |
| Nc1nc(N)c2sc3nc4c(cc3c2n1)CCC4 | inactive | 89.1 | 126% | inactive | 136 | inactive |
| N#Cc1ccc2ccn(CC(=O)N3CCCc4ccccc43)c2c1 | inactive | 40 | 89.5% | inactive | 351 | inactive |
| COc1cccc(NC(=O)NCCCN2CCN(c3ccc(F)cc3)CC2)c1 | inactive | 40.4 | 84.6% | inactive | 255 | inactive |
| COC(=O)c1cccc(Nc2cc(C)nc(-c3ccccc3O)n2)c1 | inactive | 43.1 | 54.2% | inactive | 148 | inactive |
| COc1ccc(/C=N/NC(=O)c2cccnc2)cc1Cn1nc([N+](=O)[O-])c(Br)c1C | inactive | 31.2 | 67% | inactive | 153 | inactive |
| COc1cc2[nH]c(=S)nc(NCCC(C)C)c2cc1OC | inactive | 29.1 | 55.6% | inactive | 123 | inactive |
| Cc1ccccc1CSc1ncccc1C(=O)O | inactive | 74.5 | 87.9% | inactive | 48.3 | inactive |
| COc1cc(/C=C(/C#N)c2nc3ccccc3[nH]2)ccc1OCc1ccc(C(=O)O)o1 | inactive | 21.9 | 59.6% | inactive | 116 | inactive |
| O=C(/C=C/c1ccccc1)NC(NC(=S)Nc1ccc(C(=O)O)cc1)C(Cl)(Cl)Cl (stereo not given) | inactive | 35.2 | 78.3% | inactive | 178 | inactive |
| O=c1[nH]cnc2c1C(c1ccccc1[N+](=O)[O-])c1c(nc[nH]c1=O)O2 | inactive | 38.6 | 50% | inactive | 113 | inactive |

| Structure (SMILES) | outcome [1] | fluorescence, percent of control (lower = inhibition) [2] [%] | GTP binding, percent of control [3] | outcome [4] | GTP binding signal, raw median fluorescence (lower = inhibition) (MCF (arbitrary fluorescence units)) [5] | outcome [6] |
| --- | --- | --- | --- | --- | --- | --- |
| O=C(O)c1ccc(CSCc2cccc(Cl)c2)o1 | inactive | 57.3 | 81.4% | inactive | 30.1 | inactive |
| O=C(O)C1=C[C@H](c2ccc(C(F)(F)F)cc2)C[C@H](OCc2ccc(CO)cc2)O1 | inactive | 30.2 | 87.2% | inactive | 246 | inactive |
| CC(C)N(C)NC(=S)Nc1ccccc1 | inactive | 53.9 | 64.3% | inactive | 210 | inactive |
| N#C/C(=C/c1ccc(-c2ccccc2)o1)c1nc(-c2cccs2)cs1 | inactive | 96.4 | 107% | inactive | 228 | inactive |
| Cc1n[nH]c(=S)c2nn(-c3cccc(Cl)c3)c(C)c12 | inactive | 55.8 | 71.1% | inactive | 217 | inactive |
| CCOC(=O)Cn1nnnc1C(CC)N(Cc1cccs1)Cc1cc2ccc(OC)cc2[nH]c1=O (stereo not given) | inactive | 97.8 | 173% | inactive | 194 | inactive |
| CCOc1ccccc1C(=O)Nc1cccc(-c2ccc3nncn3n2)c1 | inactive | 33.5 | 73.1% | inactive | 194 | inactive |
| O=c1[nH]c2ccc(S(=O)(=O)NCc3ccccc3)cc2[nH]1 | inactive | 38.1 | 84.5% | inactive | 218 | inactive |
| O=S(=O)(N/N=C\c1cccnc1)c1ccccc1 | inactive | 53.2 | 67.9% | inactive | 227 | inactive |
| O=C(NC1CCCCC1)C(c1ccco1)N(Cc1ccco1)C(=O)c1ccco1 (stereo not given) | inactive | 90.7 | 174% | inactive | 176 | inactive |
| N#C/C(=C\c1ccncc1)c1nc2ccccc2[nH]1 | inactive | 31 | 81.6% | inactive | 273 | inactive |
| O=C(Nc1c(F)cccc1F)c1cnc(N2CCN(c3ccccn3)CC2)c2ccccc12 | inactive | 97 | 199% | inactive | 217 | inactive |
| O=C(O)c1ccc(Nc2nc(-c3cccnc3)nc3ccccc23)cc1 | inactive | 27.9 | 66.3% | inactive | 142 | inactive |
| O=C(O)c1ccc(NS(=O)(=O)c2ccc3c(c2)C(=O)c2ccccc2C3=O)cc1 | inactive | 28.6 | 69% | inactive | 118 | inactive |
| CC(C)(C)C#CC(=O)c1ccc([N+](=O)[O-])cc1 | inactive | 37.9 | 196% | inactive | 49.6 | inactive |
| COCCNc1nnnc2c1sc1nc(N3CCOCC3)c3c(c12)CCCC3 | inactive | 29.6 | 64.1% | inactive | 137 | inactive |
| CC(C)c1nc2oc3c(=O)[nH]cnc3c2c2c1CCC2 | inactive | 80 | 108% | inactive | 138 | inactive |
| O=c1[nH]c(N/N=C\c2ccc3c(c2)OCO3)nc2ccccc12 | inactive | 80.8 | 118% | inactive | 202 | inactive |
| COc1cc(/C=N/NC(=O)CN(Cc2ccccc2)S(=O)(=O)c2ccc3c(c2)OCCO3)ccc1O | inactive | 40.1 | 52.5% | inactive | 126 | inactive |
| CCN(CC)c1ccc2c(c1)oc(=O)c1c(Cl)cc(=O)oc12 | inactive | 29 | 72.6% | inactive | 226 | inactive |
